# Assay results: PubChem BioAssay AID372 (MTDP, 2006)
# The campaign covered roughly 100,000 compounds. About 770 (0.77%) were called active. The sample holds actives, similar compounds and a random draw of the others, so the mix is not that of the screen. No stated cut-off is given here; in the data, active means inhibition above about 50%; inactive means the rest.
# Molecular target: Gag-Pol polyprotein (Human immunodeficiency virus type 1 group M subtype B (isolate HXB2)) (UniProt P04585)
# Experiment: RNase H inhibition, HIV 1 Gag Pol polyprotein, FRET biochemical assay, screening (AID 372)
# Conditions: HIV-1 RT RNase H, FRET RNA/DNA substrate fluorescence; at 10 µM; hits give high values
row,SMILES,inhibition
1,COC(=O)c1c(NC(=S)Nc2ccccc2)sc2c1CCCC2,59% (active)
2,O=C1NC(=S)S/C1=C/c1cc(Br)ccc1O,24% (inactive)
3,Cc1cccc(C)c1NC(=S)NC(=O)c1ccccc1,7% (inactive)
4,O=C1C=CC(=NS(=O)(=O)c2ccccc2)C=C1,56% (active)
5,CC(Oc1ccc(/C=C2/SC(=O)NC2=O)cc1)C(=O)O (stereo unspecified),10% (inactive)
6,COc1ccc(C(=O)Nc2sc3c(c2C(N)=O)CCCC3)cc1,17% (inactive)
7,O=C(Nc1nc(-c2ccc([N+](=O)[O-])cc2)cs1)c1ccc(Cl)cc1,32% (inactive)
8,O=C(O)c1cc(NS(=O)(=O)c2ccc(NCCCN3CCOCC3)c([N+](=O)[O-])c2)cc(C(=O)O)c1,4% (inactive)
9,COC(=O)Cn1cc(/C=C2\C(=O)NC(=S)N(c3cccc(Cl)c3)C2=O)c2ccccc21,4% (inactive)
10,CCCCn1c(/N=C/c2nc3ccccc3n2C)nc2ccccc21,5% (inactive)
11,Cn1c(-c2ccc(-c3nc4cnccc4n3C)cc2)nc2cnccc21,70% (active)
12,COc1ccc(/C=C/c2ccc3ccccc3n2)cc1,17% (inactive)
13,Cc1ccc(NC(=O)C(=O)N/N=C/c2cccc(Cl)c2)cc1,1% (inactive)
14,Cc1cc(NC(=O)CSc2nnc3c4ccccc4n(C)c3n2)no1,4% (inactive)
15,COc1ccc(NC(=O)c2ccc(C)c([N+](=O)[O-])c2)cc1,6% (inactive)
16,COc1ccc(/C=C2/SC(=S)NC2=O)cc1I,39% (inactive)
17,COc1cccc(NC(=O)Nc2nnc(-c3ccccc3I)s2)c1,0% (inactive)
18,COc1ccccc1CNc1cccc(F)c1,0% (inactive)
19,O=C(O)Cn1cc(/C=C2/C(=O)NC(=O)N(c3ccccc3F)C2=O)c2ccccc21,10% (inactive)
20,Cc1cc2c(cc1Br)NC(=O)C2=O,27% (inactive)
21,Cn1cc(/C=C2/SC(=O)N(c3ccccc3)C2=O)c2ccccc21,12% (inactive)
22,Cc1ccc(NC(=O)c2c(NC(=O)C(F)(F)F)sc3c2CCC3)c(C)c1,13% (inactive)
23,COc1cc(/C=N/N=C2/NC(=O)C(CC(=O)Nc3cccc(Cl)c3Cl)S2)ccc1O (stereo unspecified),5% (inactive)
24,COc1ccc(-c2nc3cc(NC(=O)c4ccc(C)c([N+](=O)[O-])c4)ccc3o2)cc1,61% (active)
25,Cc1ccccc1-c1nc2cc(NC(=O)c3ccc(-c4ccccc4[N+](=O)[O-])o3)ccc2o1,37% (inactive)
26,CCOc1ccc(N2C(=O)NC(=O)/C(=C\c3ccccc3)C2=O)cc1,0% (inactive)

row,SMILES,inhibition
1,Cc1ccc(N[C@H]2OC[C@H](O)[C@H](O)[C@H]2O)cc1[N+](=O)[O-],6% (inactive)
2,Cc1ccc2[nH]c(=O)c(C(=O)/C=C\c3ccc(Br)cc3)c(-c3ccccc3)c2c1,28% (inactive)
3,O=C(N/N=C/c1cc([N+](=O)[O-])ccc1O)c1ccc(O)c(O)c1,35% (inactive)
4,Clc1cccc(-c2ccc(/C=N/Nc3nc4ccccc4s3)o2)c1,4% (inactive)
5,O=C(O)c1ccc(C(=O)Nc2ccccc2Oc2ccccc2)c(C(=O)O)c1,6% (inactive)
6,CCN(CC)S(=O)(=O)c1ccc(C(C)(C)C)cc1,15% (inactive)
7,N=C1S/C(=C\c2ccc(-c3ccc(F)cc3)o2)C(=O)N1c1ccc2c(c1)OCO2,52% (active)
8,Cc1cc(=O)oc2cc3occ(-c4ccccc4)c3cc12,57% (active)
9,O=C(Nc1cccc(O)c1)c1cc2nc(-c3ccc(Cl)cc3)cc(C(F)(F)F)n2n1,11% (inactive)
10,O=C1NC(=S)NC(=O)C1=Cc1cc(Br)ccc1OCc1cccc2ccccc12,32% (inactive)
11,CSc1ccc(/C=C2\C(=O)NC(=O)N(c3ccc(Br)c(C)c3)C2=O)cc1,0% (inactive)
12,CCOC(=O)C1=C(C)N=c2s/c(=C/c3ccc(-c4ccc(C)c([N+](=O)[O-])c4)o3)c(=O)n2C1c1ccc(N(C)C)cc1 (stereo unspecified),43% (inactive)
13,Oc1ccc(/C=N/N=C/c2ccc(O)c(O)c2)cc1O,69% (active)
14,COc1cc([N+](=O)[O-])ccc1NC(=O)c1ccccc1,16% (inactive)
15,COc1cccc(C(=O)Nc2ccc(-c3cc4ccccc4oc3=O)cc2)c1,45% (inactive)
16,C=C(C)c1cccc(C(C)(C)NC(=O)NCc2ccccn2)c1,0% (inactive)
17,Cc1cc([N+](=O)[O-])ccc1NC(=O)c1ccccc1,11% (inactive)
18,N=C1/C(=C/c2ccc(-c3ccccc3Cl)o2)C(=O)N=C2SC(c3ccccc3)=NN12,56% (active)
19,Cc1cc(C)n(S(=O)(=O)c2ccc(Cl)c(Cl)c2Cl)n1,23% (inactive)
20,Cc1oc(C(=O)O)cc1CSc1nc2ccccc2[nH]1,5% (inactive)
21,Cc1ccc(N=C2NC(=O)/C(=C/c3ccccc3)S2)cc1,9% (inactive)
22,Cc1ccc(C(=O)N2N=C(c3ccc(Cl)cc3)CC2(O)C(F)(F)F)o1 (stereo unspecified),20% (inactive)
23,O=C(Nc1ccc(Cl)c(-c2nc3ccccc3s2)c1)c1ccccc1F,14% (inactive)
24,O=C(NN1C(=O)/C(=C/c2ccc(Br)cc2)SC1=S)c1ccncc1,5% (inactive)
25,COc1ccc2oc(=O)c(C(=O)Nc3ccccc3)cc2c1,6% (inactive)
26,CC1CCN(C(=O)c2ccc(N(C)S(=O)(=O)c3ccccc3)cc2)CC1,51% (active)

row,SMILES,inhibition
1,O=C1NC(=S)S/C1=C/c1cccc(OCc2ccccc2)c1,29% (inactive)
2,Cc1ccc(N2C(=O)c3cccnc3C2=O)cc1C,50% (active)
3,COc1ccc(CC(=O)N2CCCc3ccccc32)cc1OC,5% (inactive)
4,CC(=O)c1cccc(-c2ccc(/C=C3\C(=O)NC(=O)C(C#N)=C3C)o2)c1,43% (inactive)
5,COc1cccc(OCCOc2ccc(Br)cc2/C=C2/SC(=S)NC2=O)c1,55% (active)
6,COc1ccc(OC(C)C(=O)Nc2ccc(F)cc2)cc1 (stereo unspecified),0% (inactive)
7,O=C1OC2C=CC(Br)=CC2C=C1C(=O)N1CCSC1c1ccc2c3c(cccc13)CC2 (stereo unspecified),6% (inactive)
8,COc1ccc(Cl)cc1C(=O)Nc1cccc(C)n1,0% (inactive)
9,O=C(Nc1cc(Cl)cc(Cl)c1)c1ccc(-c2ccccc2[N+](=O)[O-])o1,59% (active)
10,CCCOC(=O)C1=C(C)NC2=C(C(=O)CCC2)C1c1cccc(O)c1 (stereo unspecified),2% (inactive)
11,CCCCCCCNC1CC(=O)N(c2ccc(OCCC)cc2)C1=O (stereo unspecified),6% (inactive)
12,Cc1ccccc1OCC(=O)Nc1ccc(O)c(-c2nc3ccccc3s2)c1,14% (inactive)
13,COc1ccccc1CC(=O)Nc1ccc(F)cc1F,55% (active)
14,Cc1ccc(/C=C2\SC(=S)N(CCC(=O)Nc3cc([N+](=O)[O-])ccc3O)C2=O)cc1,0% (inactive)
15,COc1ccc(/C=C/C(=O)NC(=S)Nc2ccc(I)cc2)cc1,8% (inactive)
16,Cc1cccc(C)c1NC(=O)c1ccc(-c2ccc(Cl)cc2Cl)o1,28% (inactive)
17,COc1ccc(/C=C2\SC(N)=NC2=O)cc1OC(=O)c1cccc2ccccc12,53% (active)
18,Cc1ccc(N2NC(=O)/C(=C/c3ccc(-c4cc([N+](=O)[O-])ccc4C)o3)C2=O)cc1,13% (inactive)
19,Cc1ccc2cc(C3=C/C(=C\c4c(Cl)cccc4Cl)C(=O)O3)ccc2c1,6% (inactive)
20,Cc1ccc(C(=O)Nc2cc(Cl)ccc2C)c(Cl)c1,14% (inactive)
21,C=CCN(c1ccccc1C(=O)O)S(=O)(=O)/C=C/c1ccccc1,6% (inactive)
22,O=C1NN(c2ccccc2)C(=O)/C1=C/c1ccc(-c2cccc([N+](=O)[O-])c2)o1,31% (inactive)
23,O=C(NNc1ccc(F)cc1)C(O)(c1ccccc1)c1ccccc1,2% (inactive)
24,Cc1cc2nc(-c3ccc(NC(=O)c4cccnc4)cc3O)oc2cc1C,12% (inactive)
25,CC(=O)OCCN1C(=O)c2ccc(Oc3cccc(Oc4ccc5c(c4)C(=O)N(CCOC(C)=O)C5=O)c3)cc2C1=O,10% (inactive)
26,COc1cc(/C=C2/SC(=S)NC2=O)ccc1OC(C)C,1% (inactive)

row,SMILES,inhibition
1,COc1ccc(N(CC(=O)NCCSCc2ccc(Cl)cc2)S(C)(=O)=O)cc1Cl,38% (inactive)
2,O=C(O)c1ccccc1C(=O)Nc1ccc2c(c1)C(=O)c1ccccc1C2=O,0% (inactive)
3,O=C(COc1ccccc1Cl)NNC(=O)c1cc2ccccc2cc1O,6% (inactive)
4,Cc1ccc(N=Cc2cc(Br)cc(Br)c2O)c(C)c1,4% (inactive)
5,Cc1ccc(Cl)cc1NC(=O)/C(C#N)=C\c1ccc(I)o1,9% (inactive)
6,COc1cccc(OCCCOc2ccccc2[N+](=O)[O-])c1,14% (inactive)
7,Cn1c(=O)c2c(nc(Sc3nc4ccccc4n3Cc3ccccc3)n2C)n(C)c1=O,0% (inactive)
8,O=C(/C=C/c1ccc(-c2ccc(Cl)cc2Cl)o1)c1ccc(F)cc1,27% (inactive)
9,CCOC(=O)CNC1=C([N+](=O)[O-])C(=O)CC(C)(C)C1,0% (inactive)
10,Cc1cc(/C=N/NC(N)=S)c(C)n1-c1cccc([N+](=O)[O-])c1,52% (active)
11,CCOc1ccc(C(=O)NCc2ccco2)cc1Br,5% (inactive)
12,COc1ccc(N2C(=O)NC(=O)/C(=C\c3cc(I)c(OC)c(OC)c3)C2=O)cc1,7% (inactive)
13,CC(C)NS(=O)(=O)c1ccc(Br)cc1,0% (inactive)
14,CC(C)c1ccccc1OCCCCN1CCCCC1,8% (inactive)
15,CCN(CC)C(=O)c1sc(NC(=O)c2cc(Cl)ccc2OC)c(C#N)c1C,7% (inactive)
16,O=C(N=NC(=O)c1ccccc1O)c1ccc(-n2c(O)c3ccccc3c2O)cc1,8% (inactive)
17,Cc1cc2nn(-c3ccccc3)nc2cc1NC(=O)c1cccc([N+](=O)[O-])c1C,16% (inactive)
18,COc1ccc(NC(=O)/C(C#N)=C/c2cccc(O)c2)cc1,12% (inactive)
19,Cc1cc(Oc2cc(NC(=O)c3cc(-c4ccccc4)nc4ccccc34)cc([N+](=O)[O-])c2)ccc1Cl,0% (inactive)
20,CNC(=O)c1ccc(N(C)S(=O)(=O)c2ccccc2)cc1,2% (inactive)
21,Cc1cccc(-c2nc(-c3cccnc3)no2)c1,27% (inactive)
22,Cc1ccc(N(Cc2ccc(C(=O)N/N=C/c3ccc(OC4CSC4)cc3)cc2)S(C)(=O)=O)cc1C,56% (active)
23,O=C(CSCc1cccc(Br)c1)N=Nc1c(O)[nH]c2ccccc12,16% (inactive)
